Many of the other results were omitted from the sample, so hits are more common in it than they were.
mHTT CaM bind: mutant huntingtin-calmodulin interaction inhibitors – biochemical, AlphaScreen, primary screen | P42858 | AlphaScreen His-mHTT/GST-CaM binding, luminescence | inhibition, % at 15 µM | 3.6% of 190,000 active | AID 1671202, 2021
Target sequence (P42858 whole entry, looked up, change not shown): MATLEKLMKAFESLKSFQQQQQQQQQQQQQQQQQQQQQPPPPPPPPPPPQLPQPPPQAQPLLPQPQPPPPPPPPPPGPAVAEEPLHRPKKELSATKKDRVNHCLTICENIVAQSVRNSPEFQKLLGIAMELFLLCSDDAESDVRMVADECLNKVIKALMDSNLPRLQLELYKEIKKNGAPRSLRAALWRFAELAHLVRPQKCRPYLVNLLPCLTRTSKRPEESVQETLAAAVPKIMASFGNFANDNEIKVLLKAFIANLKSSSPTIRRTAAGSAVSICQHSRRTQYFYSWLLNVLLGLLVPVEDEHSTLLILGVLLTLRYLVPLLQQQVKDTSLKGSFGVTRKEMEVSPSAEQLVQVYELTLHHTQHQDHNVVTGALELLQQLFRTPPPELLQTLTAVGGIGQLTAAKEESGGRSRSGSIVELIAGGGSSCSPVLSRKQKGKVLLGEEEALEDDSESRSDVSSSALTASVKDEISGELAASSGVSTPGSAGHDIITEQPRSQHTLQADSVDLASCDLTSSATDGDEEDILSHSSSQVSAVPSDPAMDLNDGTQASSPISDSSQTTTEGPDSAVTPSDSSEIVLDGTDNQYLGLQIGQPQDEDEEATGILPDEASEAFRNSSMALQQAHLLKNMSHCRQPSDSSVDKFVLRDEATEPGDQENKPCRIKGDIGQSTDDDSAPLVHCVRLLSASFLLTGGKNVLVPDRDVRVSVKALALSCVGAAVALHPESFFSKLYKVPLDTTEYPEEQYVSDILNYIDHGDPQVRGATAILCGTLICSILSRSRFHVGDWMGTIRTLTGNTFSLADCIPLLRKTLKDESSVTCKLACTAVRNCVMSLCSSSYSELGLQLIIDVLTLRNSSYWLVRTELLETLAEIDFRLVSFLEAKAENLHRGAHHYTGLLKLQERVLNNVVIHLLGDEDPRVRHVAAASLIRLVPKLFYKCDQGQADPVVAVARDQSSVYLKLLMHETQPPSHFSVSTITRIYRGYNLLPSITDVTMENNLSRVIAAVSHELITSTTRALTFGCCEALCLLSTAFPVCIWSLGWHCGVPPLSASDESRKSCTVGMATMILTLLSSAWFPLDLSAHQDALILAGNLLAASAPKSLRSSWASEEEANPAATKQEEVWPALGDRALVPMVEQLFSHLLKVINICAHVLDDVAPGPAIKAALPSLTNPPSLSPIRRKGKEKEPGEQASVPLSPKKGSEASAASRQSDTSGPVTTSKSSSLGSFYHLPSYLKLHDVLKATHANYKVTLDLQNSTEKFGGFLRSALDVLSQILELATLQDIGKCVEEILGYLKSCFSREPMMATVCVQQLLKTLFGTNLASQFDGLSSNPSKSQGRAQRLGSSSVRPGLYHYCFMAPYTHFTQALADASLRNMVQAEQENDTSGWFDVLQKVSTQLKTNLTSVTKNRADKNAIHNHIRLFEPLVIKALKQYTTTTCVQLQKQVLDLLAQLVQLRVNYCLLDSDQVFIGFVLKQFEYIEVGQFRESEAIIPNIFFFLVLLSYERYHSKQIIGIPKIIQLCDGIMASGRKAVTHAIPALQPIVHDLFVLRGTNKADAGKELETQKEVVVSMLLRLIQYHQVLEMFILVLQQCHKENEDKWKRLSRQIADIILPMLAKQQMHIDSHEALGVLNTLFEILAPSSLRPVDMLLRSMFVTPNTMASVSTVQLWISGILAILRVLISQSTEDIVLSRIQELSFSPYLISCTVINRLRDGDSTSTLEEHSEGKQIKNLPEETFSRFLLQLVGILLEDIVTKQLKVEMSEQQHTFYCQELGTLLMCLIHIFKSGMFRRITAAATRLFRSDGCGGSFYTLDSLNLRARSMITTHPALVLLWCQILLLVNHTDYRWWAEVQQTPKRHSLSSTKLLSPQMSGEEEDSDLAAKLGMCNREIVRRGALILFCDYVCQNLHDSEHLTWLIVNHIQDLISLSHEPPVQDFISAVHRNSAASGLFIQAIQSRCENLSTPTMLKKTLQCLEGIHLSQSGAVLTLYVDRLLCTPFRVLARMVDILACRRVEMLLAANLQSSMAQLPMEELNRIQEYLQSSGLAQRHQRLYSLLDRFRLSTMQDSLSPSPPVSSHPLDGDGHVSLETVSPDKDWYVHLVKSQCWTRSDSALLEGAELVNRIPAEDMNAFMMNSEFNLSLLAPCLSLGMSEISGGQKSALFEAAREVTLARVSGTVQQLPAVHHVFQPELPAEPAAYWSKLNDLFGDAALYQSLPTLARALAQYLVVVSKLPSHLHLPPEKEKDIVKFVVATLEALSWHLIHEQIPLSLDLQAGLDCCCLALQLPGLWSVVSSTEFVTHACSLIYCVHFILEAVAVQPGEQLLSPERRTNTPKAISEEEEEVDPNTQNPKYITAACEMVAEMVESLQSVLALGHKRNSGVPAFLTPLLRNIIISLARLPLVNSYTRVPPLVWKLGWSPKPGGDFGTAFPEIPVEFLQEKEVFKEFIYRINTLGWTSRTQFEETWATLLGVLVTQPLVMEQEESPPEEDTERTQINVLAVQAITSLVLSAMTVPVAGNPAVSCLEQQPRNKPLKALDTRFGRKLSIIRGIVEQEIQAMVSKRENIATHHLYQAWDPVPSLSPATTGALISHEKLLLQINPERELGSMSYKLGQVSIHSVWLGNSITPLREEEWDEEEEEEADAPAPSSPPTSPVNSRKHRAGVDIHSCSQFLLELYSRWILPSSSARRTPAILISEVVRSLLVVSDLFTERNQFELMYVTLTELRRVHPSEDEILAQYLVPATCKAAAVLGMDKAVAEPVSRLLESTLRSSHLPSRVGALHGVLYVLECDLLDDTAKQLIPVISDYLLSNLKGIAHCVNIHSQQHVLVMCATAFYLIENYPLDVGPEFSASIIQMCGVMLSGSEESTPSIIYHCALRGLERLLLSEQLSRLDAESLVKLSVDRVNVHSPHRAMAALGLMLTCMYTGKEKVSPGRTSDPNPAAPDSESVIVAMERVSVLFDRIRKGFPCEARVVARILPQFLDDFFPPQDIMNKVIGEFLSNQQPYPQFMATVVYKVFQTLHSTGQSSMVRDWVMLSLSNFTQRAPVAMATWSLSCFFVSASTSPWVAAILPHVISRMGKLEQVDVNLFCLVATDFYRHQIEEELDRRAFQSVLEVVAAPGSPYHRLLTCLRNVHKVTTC
Pf apPOL inh: Pf-apPOL inhibitors, biochemical, fluorescence; inhibition, % at 10 µM; AID 1794808, 2022; Recombinant Pf-apPOL, molecular beacon fluorescence, 1.5 h; 0.25% of 210,000 active; Plasmodium falciparum apicoplast DNA polymerase (apPOL)
Large screens that a line does not name were inactive. No stated cut-off is given here; in the data, active means inhibition above about 50%; inactive means the rest.

COc1cc(/C=C2\Sc3ccccc3C2=O)cc([N+](=O)[O-])c1O	mHTT CaM bind 81
Cc1cccc(NC(=O)C(c2ccccc2)N2CCC2=O)c1 (stereo unspecified)	none
CCCCCCCCCn1c[n+](CCCCCCCCC)c2cc(C)c(C)cc21	mHTT CaM bind 100 (no result: Pf apPOL inh)
COc1ccccc1C1CC(c2ccc(Br)cc2)=NN1C(=O)c1ccncc1 (stereo unspecified)	none
O=S(=O)(c1ccc2[nH]c3c(c2c1)CCCC3)N1CCc2ccccc21	mHTT CaM bind 78
CCN1c2cc(C)ccc2-n2cccc2C12CCN(C(=O)Nc1ccc(C)cc1)CC2	none
Cc1ccccc1C(=O)N1CCC(c2nc(CCNC(=O)C3CC3)cs2)CC1	none
CC(C)(C)c1ccccc1OCC(O)CN1CCN(c2ccccc2)CC1 (stereo unspecified)	mHTT CaM bind 99
Cc1cc2nc(SCCN(C)C)[nH]c2cc1C	none
Cc1ccc(N(C(=O)Cc2ccccc2)C2C=CS(=O)(=O)C2)cc1Cl (stereo unspecified)	none
NC(=O)c1ccc(Nc2nnc(-c3ccc(O)cc3)c3ccccc23)cc1	none
CN(CC(=O)N1CCCCCC1)S(=O)(=O)c1ccc(Cl)cc1	none
COc1ccc(C2c3c(-c4ccccc4)n[nH]c3C(=O)N2c2ccccc2)cc1 (stereo unspecified)	mHTT CaM bind 59.0
COc1ccc(/C=C2\N=C(c3ccc(C)c([N+](=O)[O-])c3)OC2=O)cc1OC	none
Cc1ccsc1CN1CCC(c2nc(-c3cnccn3)n[nH]2)CC1	none
O=C(NCCc1ccccc1)C1CCN(Cc2ccccc2)CC1	none
COc1ccc(Nc2nc(N(C)C)nc3nccnc23)cc1	mHTT CaM bind 55
N#CC1=C(N)SC(N)=C(C#N)C1c1ccc(Cl)cc1Cl	none
Cc1cc2[nH]c(C(=O)Nc3cccc(Cl)c3C)c(CN3CCOCC3)c2s1	none
Cc1n[nH]c(C)c1S(=O)(=O)N1CCc2c(c(-c3nc(-c4ccccc4)no3)nn2C)C1	mHTT CaM bind 52.6
COc1ccccc1[C@H]1C(c2cccc(Cl)c2)=NN(c2ccccc2)[C@@H]1CO	mHTT CaM bind 65.7
Cc1ccc(C2=NC3(CCN(Cc4ccc(F)cc4)CC3)NC2=O)cc1	none
O=C(Nc1cccc(Cl)c1)c1cccc([N+](=O)[O-])c1	mHTT CaM bind 92
CC1(C)CC(=O)C2=C(C1)OC1=C(C(=O)CC(C)(C)C1)C21C(=O)Nc2ccccc21	none
N=C1NC(=O)/C(=C/c2ccc(Cl)cc2Cl)S1	Pf apPOL inh 55.7
O=C(c1cccs1)N1CCN(c2cc(N3CCCCC3)c(F)cc2[N+](=O)[O-])CC1	mHTT CaM bind 51
COc1ccc(C)cc1NC(=O)c1cc(C(C)(C)C)n2nccc2n1	none
COc1ccc(C(O)=C2C(=O)C(=O)N(CCN3CCOCC3)C2c2ccc(C)cc2)cc1OC (stereo unspecified)	none
COc1cccc(CC(=O)NNC(=O)NC(=O)c2ccccc2Cl)c1	Pf apPOL inh 54.5 (no result: mHTT CaM bind)
Cc1cc(C2CCCN2C(=O)Cc2ccc(F)cc2Cl)on1 (stereo unspecified)	none
Cc1cc(C)c(CNC(=O)c2cn3c(n2)CN(CC(C)C)CC3)c(C)c1	mHTT CaM bind 70.7
COc1cc(NC(=O)N2c3ccccc3Sc3ccccc32)cc(OC)c1	none
CCOC(=O)c1ccc(NN=Cc2cc(OC)c(OC)c(OC)c2)cc1	none (no result: mHTT CaM bind)
COc1ccc(C2CCC3(CCC(=O)N3CCOC(=O)C(C)C)CC2)cc1 (stereo unspecified)	none
COc1cc(C(=O)Oc2ccc3c(c2C)OC(=Cc2ccco2)C3=O)cc(OC)c1OC	none
COc1ccc(NC(=O)c2ccc(N(Cc3ccc(Cl)cc3)S(C)(=O)=O)cc2)cc1OC	none
Cc1ccccc1C(=O)NCCSc1c(C)[nH]c2ccccc12	none
O=C(Nc1cccc(-c2nc3ccccc3[nH]2)c1)c1ccc(Br)o1	Pf apPOL inh 102.4
CCc1ccc(C2(O)CC(C(F)(F)F)=NN2C(=O)c2ccc([N+](=O)[O-])cc2)cc1 (stereo unspecified)	mHTT CaM bind 81
Cc1ccc(-c2cc3n(n2)CCCN(C(=O)c2ccoc2)C3)cc1	none
Brc1ccc(CNc2cc3c(cc2Br)OCCO3)cc1	mHTT CaM bind 79.0
CCOc1cc(-c2cccs2)cc(=O)c2c(C)oc(C)c12	mHTT CaM bind 55
O=C(NCc1ccc(N2CCCC2)cc1)c1cccc(N2CCNC(c3ccccc3)C2)n1 (stereo unspecified)	mHTT CaM bind 82
Cc1cc(Cl)ccc1NC(=O)CSc1cccc2cccnc12	none
CCCc1c(C)nc2c(C(=O)NCc3ccc(OC)cc3)c[nH]n2c1=O	none
Cc1cc(NC(=O)CCS(=O)(=O)c2nc(-c3cccs3)cc(C(F)(F)F)n2)no1	none
Cc1cccc(C(=O)NC(Nc2cccc([N+](=O)[O-])c2)C(Cl)(Cl)Cl)c1 (stereo unspecified)	none
CC1=CCCC23OC2C(OC3=O)c2c(C)coc2C1 (stereo unspecified)	none (no result: mHTT CaM bind)
CCOC(=O)Cc1csc(NC(=O)CN(C)c2nc3c(C)ccc(C)c3s2)n1	none
COc1cc(/C=C2/SC(=N)NC2=O)ccc1OCc1ccc([N+](=O)[O-])cc1	none
COc1cc(/C=C2\SC(=N)NC2=O)ccc1Oc1ccc(C(F)(F)F)cc1[N+](=O)[O-]	mHTT CaM bind 50
COc1ccc(CCNC(=O)C2CCCN(c3ccc(-c4ccco4)nn3)C2)cc1OC (stereo unspecified)	none
COc1cc(C(C[N+](=O)[O-])c2c(-c3ccccc3)[nH]c3ccccc23)cc(OC)c1OC (stereo unspecified)	mHTT CaM bind 58.0
C=CCNc1nc(-c2ccncc2)cs1	none
CCOc1ccc(Nc2nc(-c3ccc(C)c(C)c3)cs2)cc1	none
CC1=NN(c2cc(Cl)ccc2Cl)C(=O)/C1=C/c1cccn1-c1ccc(S(N)(=O)=O)cc1	mHTT CaM bind 63
Cc1ccc(NS(=O)(=O)c2ccc(Cl)cc2)cc1	none
CCCc1c(C(=O)N2CCN(C)CC2)cnn1-c1ccc(F)cc1	none
CC(C)CNC(=O)Nc1nnc2ccccn12	none
S=C1NC2(CCCC2)NN1c1ccccc1	none (no result: mHTT CaM bind)
OCCC1CNCCN1Cc1ccco1 (stereo unspecified)	none (no result: Pf apPOL inh)
COc1ccc(NC(=O)c2c(NC(=O)c3ccccc3Cl)sc3c2CCCC3)c(OC)c1	none
CCOc1ccccc1C(=O)N1CCC(CCOC)CC1	Pf apPOL inh 67.0
O=C(O)c1[nH]c(=O)[nH]c(=O)c1[N+](=O)[O-]	none (no result: mHTT CaM bind)
Cc1cc(O)c2c(c1)OC(=Cc1ccccc1)C2=O	mHTT CaM bind 53
COc1ccc(-c2c(C)oc3cc(O)ccc3c2=O)cc1OC	none
Cc1cc2nc(C(=O)Nc3ccccc3F)cc(C)n2n1	none
COc1cccc(C2c3sc(=O)[nH]c3SC3C4CCC(C4)C23)c1O (stereo unspecified)	none
O=C(NC(NCc1ccccc1)C(Cl)(Cl)Cl)c1cccc([N+](=O)[O-])c1 (stereo unspecified)	none
NS(=O)(=O)c1ccc(NS(=O)(=O)c2ccc(NC(=O)Nc3ccccc3)cc2)cc1	mHTT CaM bind 96
Cc1ccc(N(C)C(=O)C2CCN(c3ncnc4c3nc3n4CCCCC3)CC2)cc1C	mHTT CaM bind 56
CCN(CC)S(=O)(=O)c1ccc(C(=O)Nc2nnc(-c3cccs3)o2)cc1	none
CN(c1ccc(F)cc1)S(=O)(=O)c1ccc2[nH]cc(C(=O)O)c(=O)c2c1	none
COc1ccc(C(=O)N2CCc3cn(C)c4cccc(c34)C2)c(C)c1	none
CC(C)C[C@@H](COCc1ccc(F)cc1)N1CCN(C(=O)c2cccc(C(F)(F)F)c2)CCC1=O	mHTT CaM bind 59.7
